{
  "source": "paper PMC8384837",
  "about": "“Expanding the binding specificity for RNA recognition by a PUF domain”",
  "assay_in_all_cases": "yeast three-hybrid, YBZ-1, SC-Leu-His + 0.5 mM 3-AT, 4 days",
  "conditions_in_all_cases": "tags: N-Gal4 AD-HA kept; label: inside an RPR1-promoter hybrid RNA with tandem MS2 sites; ssRNA",
  "key": {"PUM1 PUF domain R5-HRL": {"target": "PUM1 PUF domain R5-HRL (Homo sapiens, UniProt Q14671 828-1176, C1007H;Q1011L)", "in_short": "(§1)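 Matching RNA elements and Pumilio-1 PUF domain libraries, randomized at the three base-contacting residues of every repeat, were co-expressed from a centromeric plasmid in strain YBZ-1 (LexA–MS2 coat fusion, HIS3 reporter). The repeat regions were PCR-amplified and Illumina-sequenced from cells grown four days on SC-Leu (input) or SC-Leu-His + 0.5 mM 3-AT (selection). The interaction score is the log change in variant frequency from input to selection. It is computed in log2, with a pseudocount of 1 for absent variants.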"}, "PUM1 PUF domain R5-SPC": {"target": "PUM1 PUF domain R5-SPC (Homo sapiens, UniProt Q14671 828-1176, C1007S;R1008P;Q1011C)", "in_short": "as §1"}, "PUM1 PUF domain R1-MVR": {"target": "PUM1 PUF domain R1-MVR (Homo sapiens, UniProt Q14671 828-1176, S863M;R864V;Q867R)", "in_short": "as §1"}, "PUM1 PUF domain R6-IWR": {"target": "T1, PUM1 PUF domain R6-IWR (Homo sapiens, UniProt Q14671 828-1176, N1043I;Y1044W;Q1047R)", "T1 sequence": "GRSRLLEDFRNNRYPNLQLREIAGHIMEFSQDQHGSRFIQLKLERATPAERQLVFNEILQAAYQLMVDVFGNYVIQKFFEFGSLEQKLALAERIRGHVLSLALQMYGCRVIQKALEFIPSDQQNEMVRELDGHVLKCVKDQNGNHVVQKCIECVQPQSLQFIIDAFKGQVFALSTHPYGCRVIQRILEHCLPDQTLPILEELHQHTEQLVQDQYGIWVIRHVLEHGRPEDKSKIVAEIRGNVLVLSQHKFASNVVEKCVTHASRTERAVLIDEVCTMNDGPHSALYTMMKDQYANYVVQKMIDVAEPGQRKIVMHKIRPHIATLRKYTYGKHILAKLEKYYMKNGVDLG", "in_short": "as §1"}, "PUM1 PUF domain R5-RAC": {"target": "PUM1 PUF domain R5-RAC (Homo sapiens, UniProt Q14671 828-1176, C1007R;R1008A;Q1011C)", "in_short": "as §1"}, "PUM1 PUF domain R4-DYR": {"target": "PUM1 PUF domain R4-DYR (Homo sapiens, UniProt Q14671 828-1176, N971D;H972Y;Q975R)", "in_short": "as §1"}, "PUM1 PUF domain R3-WWG": {"target": "PUM1 PUF domain R3-WWG (Homo sapiens, UniProt Q14671 828-1176, C935W;R936W;Q939G)", "in_short": "as §1"}, "PUM1 PUF domain R5-SIS": {"target": "PUM1 PUF domain R5-SIS (Homo sapiens, UniProt Q14671 828-1176, C1007S;R1008I;Q1011S)", "in_short": "as §1"}, "PUM1 PUF domain R4-NWP": {"target": "PUM1 PUF domain R4-NWP (Homo sapiens, UniProt Q14671 828-1176, H972W;Q975P)", "in_short": "as §1"}, "PUM1 PUF domain R4-EYI": {"target": "PUM1 PUF domain R4-EYI (Homo sapiens, UniProt Q14671 828-1176, N971E;H972Y;Q975I)", "in_short": "as §1"}},
  "data": [
    {"sequence": "GGCUAGAACUAGUGGAUCCCCCGGCGCCCGGCGGCUCGAGCCCGGGUAAGUGUUAAUAGUCUGCAUGCCGCCGGGCGCCAUGCCUGCAGGUCGACUCUAGAAAACAUG", "values": [
      {"measurement": "binding signal", "setting": "PUM1 PUF domain R5-HRL", "result": "4.98 log2 enrichment (interaction score)"},
      {"measurement": "binding signal", "setting": "PUM1 PUF domain R5-SPC", "result": "2.48 log2 enrichment (interaction score)"}
    ]},
    {"sequence": "GGCUAGAACUAGUGGAUCCCCCGGCGCCCGGCGGCUCGAGCCCGGGUAAGUGUAAAUUGUCUGCAUGCCGCCGGGCGCCAUGCCUGCAGGUCGACUCUAGAAAACAUG", "values": [
      {"measurement": "binding signal", "setting": "PUM1 PUF domain R1-MVR", "result": "1.71 log2 enrichment (interaction score)"}
    ]},
    {"sequence": "GGCUAGAACUAGUGGAUCCCCCGGCGCCCGGCGGCUCGAGCCCGGGUAAGUGUAAAUCGUCUGCAUGCCGCCGGGCGCCAUGCCUGCAGGUCGACUCUAGAAAACAUG", "values": [
      {"measurement": "binding signal", "setting": "PUM1 PUF domain R1-MVR", "result": "2.85 log2 enrichment (interaction score)"}
    ]},
    {"sequence": "GGCUAGAACUAGUGGAUCCCCCGGCGCCCGGCGGCUCGAGCCCGGGUAAGUGUAAAUAGUCUGCAUGCCGCCGGGCGCCAUGCCUGCAGGUCGACUCUAGAAAACAUG", "values": [
      {"measurement": "binding signal", "setting": "PUM1 PUF domain R6-IWR", "result": "6.32 log2 enrichment (interaction score)"},
      {"measurement": "binding signal", "setting": "PUM1 PUF domain R5-RAC", "result": "0.59 log2 enrichment (interaction score)"},
      {"measurement": "binding signal", "setting": "PUM1 PUF domain R4-DYR", "result": "1.4 log2 enrichment (interaction score)"}
    ]},
    {"sequence": "GGCUAGAACUAGUGGAUCCCCCGGCGCCCGGCGGCUCGAGCCCGGGUAAGUGUAAGUAGUCUGCAUGCCGCCGGGCGCCAUGCCUGCAGGUCGACUCUAGAAAACAUG", "values": [
      {"measurement": "binding signal", "setting": "PUM1 PUF domain R3-WWG", "result": "4.28 log2 enrichment (interaction score)"}
    ]},
    {"sequence": "GGCUAGAACUAGUGGAUCCCCCGGCGCCCGGCGGCUCGAGCCCGGGUAAGUGUAAUUAGUCUGCAUGCCGCCGGGCGCCAUGCCUGCAGGUCGACUCUAGAAAACAUG", "values": [
      {"measurement": "binding signal", "setting": "PUM1 PUF domain R3-WWG", "result": "4.2 log2 enrichment (interaction score)"}
    ]},
    {"sequence": "GGCUAGAACUAGUGGAUCCCCCGGCGCCCGGCGGCUCGAGCCCGGGUAAGUGUCAAUAGUCUGCAUGCCGCCGGGCGCCAUGCCUGCAGGUCGACUCUAGAAAACAUG", "values": [
      {"measurement": "binding signal", "setting": "PUM1 PUF domain R5-RAC", "result": "3.54 log2 enrichment (interaction score)"},
      {"measurement": "binding signal", "setting": "PUM1 PUF domain R5-HRL", "result": "2.78 log2 enrichment (interaction score)"}
    ]},
    {"sequence": "GGCUAGAACUAGUGGAUCCCCCGGCGCCCGGCGGCUCGAGCCCGGGUAAGUGUACAUAGUCUGCAUGCCGCCGGGCGCCAUGCCUGCAGGUCGACUCUAGAAAACAUG", "values": [
      {"measurement": "binding signal", "setting": "PUM1 PUF domain R4-DYR", "result": "6.53 log2 enrichment (interaction score)"}
    ]},
    {"sequence": "GGCUAGAACUAGUGGAUCCCCCGGCGCCCGGCGGCUCGAGCCCGGGUAAGUGUGAAUAGUCUGCAUGCCGCCGGGCGCCAUGCCUGCAGGUCGACUCUAGAAAACAUG", "values": [
      {"measurement": "binding signal", "setting": "PUM1 PUF domain R5-SIS", "result": "3.76 log2 enrichment (interaction score)"}
    ]},
    {"sequence": "GGCUAGAACUAGUGGAUCCCCCGGCGCCCGGCGGCUCGAGCCCGGGUAAGUGAAAAUAGUCUGCAUGCCGCCGGGCGCCAUGCCUGCAGGUCGACUCUAGAAAACAUG", "values": [
      {"measurement": "binding signal", "setting": "PUM1 PUF domain R6-IWR", "result": "1.61 log2 enrichment (interaction score)"}
    ]},
    {"sequence": "GGCUAGAACUAGUGGAUCCCCCGGCGCCCGGCGGCUCGAGCCCGGGUAAGUGUAUAUAGUCUGCAUGCCGCCGGGCGCCAUGCCUGCAGGUCGACUCUAGAAAACAUG", "values": [
      {"measurement": "binding signal", "setting": "PUM1 PUF domain R4-NWP", "result": "2.37 log2 enrichment (interaction score)"},
      {"measurement": "binding signal", "setting": "PUM1 PUF domain R4-DYR", "result": "6.18 log2 enrichment (interaction score)"},
      {"measurement": "binding signal", "setting": "PUM1 PUF domain R4-EYI", "result": "3.01 log2 enrichment (interaction score)"}
    ]}
  ]
}
